# From PubChem BioAssay (NCATS)
# Records with an inconclusive call do not appear. Calls of active or inactive are those of the source. Calls come from the whole dose curve; as a rule, active = well fitted curve in the direction sought with a large enough effect; inconclusive = small, poorly fitted or top-dose-only effect, or another doubt; inactive = no such curve, though single readings can be large; an effect the other way counts as inactive or inconclusive.
# Experiments:
# [1] = Quantitative High-Throughput drug screen in 47 multiple myeloma cell lines against the NCATS MIPE library collection: Delta47_JCRB cell viability assay (AID 1918925; note: nearly all actives have a fitted effect of over 45% in size)
# Outline: (§1)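 CellTiter-Glo luminescence (ATP) after 48 h compound exposure, 37C/5% CO2; 500 cells/well; MIPE 4.0 approved/investigational drugs pinned in; DMSO = 100%, media only = 0% viability.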
# [2] = Quantitative High-Throughput drug screen in 47 multiple myeloma cell lines against the NCATS MIPE library collection: EJM_DSMZ cell viability assay (AID 1918926; note: nearly all actives have a fitted effect of over 30% in size)
# Outline: as §1
# [3] = Quantitative High-Throughput drug screen in 47 multiple myeloma cell lines against the NCATS MIPE library collection: ARP1_JJKsccF8 cell viability assay (AID 1918928; note: nearly all actives have a fitted effect of over 40% in size)
# Outline: (§2)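 Myeloma cells at 500 per well in 1536-well format treated with MIPE 4.0 library by pin transfer for 48 h at 37C, 5% CO2. Viability from ATP luminescence (CellTiter-Glo), normalized to DMSO (100%) and media-only (0%) wells.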
# [4] = Quantitative High-Throughput drug screen in 47 multiple myeloma cell lines against the NCATS MIPE library collection: ARD_JJKsccE7 cell viability assay (AID 1918929)
# Outline: as §1
# [5] = Quantitative High-Throughput drug screen in 47 multiple myeloma cell lines against the NCATS MIPE library collection: Karpas620_DSMZ cell viability assay (AID 1918959); note: nearly all actives have a fitted effect of over 30% in size
# Outline: (§3)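 Primary qHTS used for cherry-picking: cells at 500/well, library compounds for 48 h (37C, 5% CO2), luminescent ATP assay.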
# [6] = Quantitative High-Throughput drug screen in 47 multiple myeloma cell lines against the NCATS MIPE library collection: KMM1_JCRB cell viability assay (AID 1918960); note: nearly all actives have a fitted effect of over 30% in size
# Outline: as §2
# [7] = Quantitative High-Throughput drug screen in 47 multiple myeloma cell lines against the NCATS MIPE library collection: KHM11_PLB cell viability assay (AID 1918962); note: nearly all actives have a fitted effect of over 35% in size
# Outline: as §3
# [8] = Quantitative High-Throughput drug screen in 47 multiple myeloma cell lines against the NCATS MIPE library collection: JIM3_ECACC cell viability assay (AID 1918963; note: nearly all actives have a fitted effect of over 35% in size)
# Outline: as §3
# [9] = Quantitative High-Throughput drug screen in 47 multiple myeloma cell lines against the NCATS MIPE library collection: JIM1_ECACC cell viability assay (AID 1918964)
# Outline: as §1
# [10] = Quantitative High-Throughput drug screen in 47 multiple myeloma cell lines against the NCATS MIPE library collection: INA6_PLB cell viability assay (AID 1918965; note: nearly all actives have a fitted effect of over 55% in size)
# Outline: (§4)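 We plated 500 myeloma cells per well, pinned in MIPE 4.0 compounds, and incubated for 48 hours at 37C. ATP was then quantified with CellTiter-Glo, with DMSO and media-only wells defining 100% and 0%.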
# [11] = Quantitative High-Throughput drug screen in 47 multiple myeloma cell lines against the NCATS MIPE library collection: JJN3_DSMZ cell viability assay (AID 1918966; note: nearly all actives have a fitted effect of over 50% in size)
# Outline: as §1
# [12] = Quantitative High-Throughput drug screen in 47 multiple myeloma cell lines against the NCATS MIPE library collection: Karpas25_ECACC cell viability assay (AID 1918968; note: nearly all actives have a fitted effect of over 35% in size)
# Outline: as §1
# [13] = Quantitative High-Throughput drug screen in 47 multiple myeloma cell lines against the NCATS MIPE library collection: AMO1_DSMZ cell viability assay (AID 1918927; note: nearly all actives have a fitted effect of over 30% in size)
# Outline: as §1
# [14] = Quantitative High-Throughput drug screen in 47 multiple myeloma cell lines against the NCATS MIPE library collection: KMS27_JCRB cell viability assay (AID 1918970); details: KMS27 myeloma cells, CellTiter-Glo ATP viability, 48 h; viability (% of DMSO): at 45.8 µM (top of the series); note: nearly all actives have a fitted effect of over 30% in size
# Outline: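 KMS27_JCRB myeloma cells, 500 per well, exposed 48 h at 37 C, 5% CO2 to MIPE 4.0 compounds. Viability from ATP by CellTiter-Glo luminescence, normalized to DMSO (100%) and medium-only (0%) wells.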
# [15] = Quantitative High-Throughput drug screen in 47 multiple myeloma cell lines against the NCATS MIPE library collection: H1112_PLB cell viability assay (AID 1918967; note: nearly all actives have a fitted effect of over 30% in size)
# Outline: as §1
# [16] = Quantitative High-Throughput drug screen in 47 multiple myeloma cell lines against the NCATS MIPE library collection: Karpas417_ECACC cell viability assay (AID 1918961); details: Karpas417 myeloma viability, CellTiter-Glo ATP luminescence, 48 h; viability (% of DMSO): at 45.8 µM (top of the series)
# Outline: as §4
# Potency is the fitted concentration of half-maximal effect.
SMILES,Potency [1],Potency [2],Potency [3],Potency [4],Potency [5],Potency [6],Potency [7],Potency [8],Potency [9],Potency [10],Potency [11],Potency [12],Potency [13],Potency [14],Potency [15],Potency [16]
CC(=O)NCCC(=O)N[C@@H](CCC(N)=O)C(=O)N[C@@H](CO)C(=O)N[C@@H](CCC(N)=O)C(=O)N[C@@H](CCC(N)=O)C(=O)N[C@H](C(=O)N[C@@H](Cc1ccccc1)C(=O)N[C@]1(C)CCCCCCC=CCCC[C@@](C)(C(=O)N[C@@H](CCC(N)=O)C(=O)N[C@@H](CC(N)=O)C(N)=O)NC(=O)[C@H](CC(C)C)NC(=O)[C@H](CC(C)C)NC(=O)[C@@H](CCCNC(=N)N)NC(=O)[C@H](Cc2c[nH]c3ccccc23)NC(=O)[C@H](CC(C)C)NC(=O)[C@H](CC(N)=O)NC1=O)[C@H](C)O,20.9 µM (active),18.7 µM (active),20.9 µM (active),inactive,inactive,inactive,18.7 µM (active),20.9 µM (active),7.43 µM (active),20.9 µM (active),14.8 µM (active),26.4 µM (active),–,–,–,–
C=CCc1cccc(C=NNC(=O)CN2CCN(Cc3ccccc3)CC2)c1O,18.7 µM (active),–,9.35 µM (active),9.35 µM (active),9.35 µM (active),5.26 µM (active),20.9 µM (active),23.5 µM (active),5.26 µM (active),14.8 µM (active),–,18.7 µM (active),5.26 µM (active),5.26 µM (active),–,–
CN1[C@H]2CC[C@H]1CC(OC(=O)c1c[nH]c3ccccc13)C2 (some centres undefined),4.18 µM (active),–,–,–,inactive,inactive,–,inactive,inactive,inactive,–,–,inactive,inactive,–,–
O=C(C=Cc1ccc(O)cc1)c1ccc(O)cc1O,13.2 µM (active),–,–,–,–,16.6 µM (active),–,20.9 µM (active),4.69 µM (active),3.32 µM (active),14.8 µM (active),23.5 µM (active),10.5 µM (active),–,–,–
CC(C)n1c(C=C[C@H](O)C[C@H](O)CC(=O)O)c(-c2ccc(F)cc2)c2ccccc21,18.7 µM (active),inactive,–,9.35 µM (active),–,–,14.8 µM (active),16.6 µM (active),7.43 µM (active),10.5 µM (active),inactive,14.8 µM (active),16.6 µM (active),–,16.6 µM (active),–
C=C1[C@H](n2cnc3c(=O)[nH]c(N)nc32)C[C@H](O)[C@H]1CO,3.32 µM (active),inactive,–,9.35 µM (active),–,18.7 µM (active),–,–,–,11.8 µM (active),–,2.96 µM (active),18.7 µM (active),–,11.8 µM (active),–
CCc1cc(-c2n[nH]c(C)c2-c2ccc3c(c2)OCCO3)c(O)cc1O,7.43 µM (active),–,2.96 µM (active),1.18 µM (active),14.8 µM (active),3.72 µM (active),4.69 µM (active),8.33 µM (active),5.9 µM (active),4.69 µM (active),–,7.43 µM (active),3.72 µM (active),5.9 µM (active),8.33 µM (active),–
COc1cc(C=CC(=O)O)ccc1O,inactive,inactive,–,–,inactive,inactive,inactive,–,–,–,inactive,–,inactive,inactive,–,4.2 nM (active)
CNC(=O)[C@H](CC1=CN=C2C=CCC=C12)NC(=O)[C@@H](CC(=O)NO)CC(C)C,26.4 µM (active),–,inactive,0.118 µM (active),0.0743 µM (active),0.148 µM (active),–,26.4 µM (active),0.0833 µM (active),33.2 µM (active),–,6.62 µM (active),0.0743 µM (active),0.0935 µM (active),14.8 µM (active),20.9 nM (active)
CC(C)C[C@@H](C(=O)N[C@H](C(=O)OC1CCCC1)c1ccccc1)[C@H](O)C(=O)NO,20.9 µM (active),–,14.8 µM (active),4.69 µM (active),5.26 µM (active),4.18 µM (active),–,5.26 µM (active),–,–,–,20.9 µM (active),inactive,–,–,1320 nM (active)
O=C1NC(=O)C(=Cc2ccc(-c3ccc(F)cc3O)o2)S1,0.418 µM (active),–,–,–,inactive,–,–,inactive,–,7.43 µM (active),–,–,3.32 µM (active),2.09 µM (active),20.9 µM (active),–
CN[C@@H]1CN(c2ccc3c(=O)c(C(=O)O)cn(-c4nccs4)c3n2)C[C@@H]1OC,5.75 µM (active),–,1.82 µM (active),inactive,inactive,–,14.4 µM (active),14.4 µM (active),–,1.44 µM (active),8.12 µM (active),5.12 µM (active),0.812 µM (active),–,12.9 µM (active),–
COc1cc(Cl)cn2c(-c3cccc(NC4CNC4)n3)cnc12,20.9 µM (active),–,inactive,–,–,16.6 µM (active),18.7 µM (active),–,4.18 µM (active),16.6 µM (active),–,–,5.26 µM (active),–,–,–
COC(=O)[C@H](c1ccccc1Cl)N1CCc2sccc2C1,inactive,–,inactive,–,–,–,–,inactive,–,–,20.9 µM (active),–,26.4 µM (active),–,–,–
Cc1ccc(S(=O)(=O)OCC(=O)Nc2ccc(C(=O)O)c(O)c2)cc1,16.6 µM (active),–,inactive,inactive,inactive,inactive,–,23.5 µM (active),–,13.2 µM (active),16.6 µM (active),20.9 µM (active),inactive,–,20.9 µM (active),–
